# Experimental data reported in PubChem BioAssay (NCI).
# Values joined by “and” are separate entries in the source; they are usually repeats but may differ in a detail not shown here. Equal entries are not always repeated. This is part of a sample that, as a whole, favours compounds with a hit. Of some 83,000 tested, about 20% had one in any assay.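 Each cell line was grown in a 96-well plate and treated with one concentration of compound for 48 hours. Values below 10 were considered active.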 A number with no mark means an inactive call. Active and inactive are the calls of the source.
# Key:
# Assay in all cases: NCI-60 one-dose screen, 48 h (100 = growth as untreated, 0 = no growth, -100 = all killed)
# Details in all cases: 10 µM unless noted
# [1] = tested on: T-47D breast
# [2] = tested on: BT-549 breast
# [3] = tested on: MDA-MB-435 melanoma
# [4] = tested on: SW-620 colon
# [5] = tested on: MCF7 breast
# [6] = tested on: HCT-116 colon
# [7] = tested on: HCC-2998 colon
# [8] = tested on: KM12 colon
Compound,growth [1],growth [2],growth [3],growth [4],growth [5],growth [6],growth [7],growth [8]
COc1cc(NC(=O)Nc2cccc(-c3cc(=O)c4c(OC)c(OC)c(OC)cc4o3)c2)cc(OC)c1OC,11.9%,31.9%,57.1%,41.3%,40.7%,28.9%,60.7%,38.7%
COc1ccc(C(=NNS(=O)(=O)c2ccc(C)cc2)c2ccccc2)cc1OC,90%,112%,106%,101%,91.4%,96.3%,102%,105%
CCN(CC)c1ccc(/C=N/NC(=O)c2ccc(S(N)(=O)=O)cc2)cc1,26%,26.3%,33%,40.4%,7.83% (active),21.5%,43%,21%
CC(=C(c1ccc(OCCN2CCCC2)cc1)c1ccc(OCCN2CCCC2)cc1)c1ccc(Cl)cc1,-64.7% (active),55.8%,-89.7% (active),-73.3% (active),-75% (active),-93.6% (active),-57.1% (active),-22.9% (active)
CC(Nc1c(C#N)cnc2ccc(-c3cncc(O)c3)cc12)c1ccccc1 (stereo not given),6.53% (active),-18.3% (active),25.2%,10.1%,0.808% (active),3.68% (active),19.5%,4.85% (active)
Cc1[nH]c(C(=O)Nc2ccccc2OCc2cccc(C(=O)NC3CCCNC3)c2)c(Cl)c1Cl (stereo not given),-9.08% (active),98.8%,-80.2% (active),-68.8% (active),-77.8% (active),-67% (active),-90% (active),-78.4% (active)
O=[N+]([O-])c1ccc(NC(=S)NNC(=S)Nc2ccc(Br)cc2)cc1,73.3%,103%,99%,91.1%,70.1%,90.6%,53.7%,55.4%
C/C(=N/N)c1nnn(-c2ccc(Br)cc2)c1C,102%,102%,102%,105%,77.6%,103%,107%,99.4%
COc1ccc(C2CC(c3cccc(OCCCCOc4cccc(C5=NOC(c6ccc(OC)cc6)C5)c4)c3)=NO2)cc1 (stereo not given),73.7%,113%,105%,32.9%,15%,-21.9% (active),101%,76.2%
COC(=O)N1CCN(CCNCc2ccc(NC(=O)c3ccc(C)c(C#Cc4cnc5cccnn45)c3)cc2C(F)(F)F)CC1,34%,24.1%,-21.8% (active),14.6%,-6.54% (active),4.9% (active),14.4%,4.91% (active)
CCCN1C=C/C(=C\C(=O)n2ccc3ccccc32)c2ccccc21,46.6%,103%,93%,86.6%,64.5%,69%,104%,84.8%
N#Cc1c(-c2cccs2)cc(-c2cnccn2)nc1SCC(=O)N/N=C/c1ccccc1,25.6%,14.8%,23.6%,8.83% (active),19.4%,-23.6% (active),71%,33.2%
COc1ccc(Cn2cc(C#N)c(N)c2C(C)=O)cc1,96.8%,114%,104%,111%,90.4%,108%,107%,98.7%
O=C(/C=C/c1ccccc1Cl)Nc1ncc(Cc2cc(Cl)ccc2Cl)s1,29.9%,32.5%,-26.6% (active),14.3%,16.6%,17.3%,57.8%,22.1%
C=C(C)[C@@H]1CC[C@]2(COCCCNCCCN)CC[C@]3(C)[C@H](CC[C@@H]4[C@@]5(C)CC[C@H](O)C(C)(C)[C@@H]5CC[C@]43C)[C@@H]12,-53.3% (active),-77.4% (active),-95.8% (active),-68.1% (active),-75.4% (active),-86.5% (active),-71.5% (active),-65.4% (active)
Cn1c(SCC(=O)c2ccco2)nc2ccccc2c1=O,55.3%,96.5%,105%,111%,18.3%,102%,112%,86.3%
CNC(=O)c1cc(Oc2ccc3c(c2)sc2nc(-c4ccc(N(C)C)cc4)cn23)ccn1,45.2%,36.5%,-37.8% (active),27.9%,11.2%,8.11% (active),0.825% (active),23.2%
O=C1C(N2CCN(c3ccccc3)CC2)=C(Cl)C(=O)c2ncccc21,-54.2% (active),97.3%,-67% (active),-35% (active),-44.7% (active),-56.1% (active),97.8%,92.3%
CC(=C(c1ccc(OCCCN(C)C)cc1)c1ccc(OCCCN(C)C)cc1)c1ccc(Cl)cc1,74.9%,109%,89.3%,87.8%,37.9%,64.6%,81.7%,84.2%
Oc1ccc(-c2nc3ccc(/C(=N\N=C\c4ccc(Cl)cc4)c4ccccc4)cc3[nH]2)cc1,79.9%,94.3%,84.4%,88.5%,53.1%,82.6%,91.9%,74%
CN(C)c1ccc(/C=N/Nc2nc(N/N=C/c3ccc(N(C)C)cc3)nc(N3CCCCC3)n2)cc1,46%,111%,60.4%,64.2%,31.1%,14.9%,103%,93%
CCCCCCCCCC(=O)NC(C)(C)C(=O)N1CCC[C@H]1C(=O)N[C@@H](CC(C)C)C(=O)N[C@@](C)(CC)C(=O)N[C@@H](CCC(N)=O)C(=O)N[C@H](CCC(N)=O)C(=O)NC(C)(C)C(=O)NC(C)(C)C(=O)N[C@@H](CCC(N)=O)C(=O)N[C@H](CC(C)C)C(=O)N[C@H](CO)CC(C)C,-34.9% (active) and -12.9% (active),-84.8% (active) and -76.9% (active),-60.3% (active) and -95.4% (active),-83.6% (active) and -50.6% (active),-83.8% (active) and -76.9% (active),-67.5% (active) and 1.05% (active),-89.2% (active) and -59.5% (active),-89.6% (active) and -89.8% (active)
COc1ccccc1/C=C1\Oc2ccc(O)c(O)c2C1=O,86.3%,89.5%,93.4%,105%,88.2%,83.7%,96.8%,99.7%
CCC1=Cc2c(OC)cccc2OC12C=Cc1c(OC)cccc1O2 (stereo not given),46.8%,46.6%,-18.8% (active),30%,10.8%,8.84% (active),2.34% (active),12.4%
N#Cc1c(-c2cccs2)cc(-c2cnccn2)nc1SCC(=O)N/N=C/c1ccc(Cl)cc1,93.8%,107%,103%,93.1%,84.6%,57.8%,119%,96.5%
CN1CCN(c2ccc(Nc3nc(NCCNS(=O)(=O)c4ccc(Cl)cc4)c4sccc4n3)cc2)CC1,84.3%,111%,95.4%,94.7%,83.2%,58.5%,108%,93.7%
CN1CCN(c2ccc(Nc3nc(NCCCNS(=O)(=O)c4cccc5ccccc45)c4sccc4n3)cc2)CC1,-2.47% (active),-87.3% (active),-73% (active),-0.438% (active),-20.9% (active),-73% (active),-51.4% (active),4.02% (active)
CC(C)(O)c1cncc(-c2ccc3ncc(C#N)c(N4CCc5cc(F)c(Cl)cc54)c3c2)c1,2.88% (active),2.34% (active),17.9%,26.6%,8.93% (active),24.8%,18.7%,34.3%
CNC(=O)c1cc(-n2ccc3cc(NC(=O)Nc4ccc(N5CCN(C)CC5)c(C(F)(F)F)c4)ccc32)ccn1,87.4%,95.1%,22.5%,21.5%,-23.9% (active),-17.4% (active),92.3%,30.5%
Brc1ccc2[nH]cc(-c3nn4cc(-c5nccs5)nc4s3)c2c1,29.7%,62.6%,12.9%,25.2%,33.9%,-81.7% (active),36.7%,21%
